This note sets out measurements from PubChem BioAssay (NCATS).

The target in experiment [1] is Luciferin 4-monooxygenase (Photinus pyralis) (UniProt P08659). Briefly: Biochemical firefly luciferase enzyme assay for NPC (AID 624030).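 Also: purified P. pyralis luciferase at 10 nM with luciferin and ATP substrate; nearly all actives have a fitted effect of over 70% in size.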 The following applies: purified P. pyralis luciferase, luminescence, 5 min; series mostly up to 58.6 µM. Put shortly: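 Purified P. pyralis luciferase at 10 nM in 50 mM Tris Acetate (final), luminescence read within 5 minutes of enzyme addition to compounds. Activity normalised to PTC124 versus DMSO; concentration-response curves classed by r2, magnitude and activity.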

Experiment [2] is described as follows: S16 Schwann cell viability assay (CellTiter-Glo assay) (AID 624031).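 Also: native untransfected S16 rat Schwann cells; cellular ATP luminescence as a viability measure; nearly all actives have a fitted effect of over 70% in size.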 The following applies: S16 rat Schwann cells viability, 24 h; series mostly up to 57.5 µM. Put shortly: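 Cells were seeded at 500-750 per well in phenol red-free DMEM with 10% FBS and left overnight. Compounds or DMSO were pinned in, incubation ran 24 h at 37 °C/5% CO2, then CellTiter-Glo reagent was added and luminescence measured.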

The nature of experiment [3]: S16 Schwann cell PMP22 intronic element firefly luciferase assay (AID 624032). Also: nearly all actives have a fitted effect of over 30% in size. The following applies: S16 rat Schwann cells, PMP22 element FLuc, 24 h; series mostly up to 57.5 µM. The procedure, abridged:
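Rat S16 Schwann cells stably carrying firefly luciferase driven by a PMP22 intronic element, in 10% FBS, treated 24 h at 37 C. ONE-Glo luminescence normalized to PTC124 control and DMSO (0%); curves classed by r2, magnitude and activity.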

Experiment [4] has as its system AS120. Briefly: qHTS profiling for inhibitors of Plasmodium falciparum proliferation (AID 504749). Also: nearly all actives have a fitted effect of over 60% in size. The following applies: P. falciparum in erythrocytes, SYBR Green DNA, 72 h; series mostly up to 28.7 µM. Put shortly: (§1)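 Each compound contacts P. falciparum-infected red blood cells for 72 h at 37 C; lysis buffer (Tris, EDTA, saponin, Triton X, SYBR Green I) is added and fluorescence measured next morning; values normalized to controls.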

For experiment [5], the system named is ATS95. The experiment is described as above. The following applies: P. falciparum in erythrocytes, SYBR Green DNA, 72 h; series mostly up to 28.7 µM. Put shortly: as §1
Experiment [6] has as its system CP191. Described as above. The following applies: P. falciparum in erythrocytes, SYBR Green DNA, 72 h; series mostly up to 28.7 µM. The procedure, abridged: as §1
Experiment [7] has as its system CP247. The description is as above. The following applies: P. falciparum in erythrocytes, SYBR Green DNA, 72 h; series mostly up to 28.7 µM. Put shortly: as §1
Experiment [8] deals with CP250. The experiment is described as above. The following applies: P. falciparum in erythrocytes, SYBR Green DNA, 72 h; series mostly up to 28.7 µM. Put shortly:
as §1

The test system of experiment [9] is CP262. Described as above. The following applies: P. falciparum in erythrocytes, SYBR Green DNA, 72 h; series mostly up to 28.7 µM. The procedure, abridged: as §1
The subject of experiment [10] is CP297. The description is as above. The following applies: P. falciparum in erythrocytes, SYBR Green DNA, 72 h; series mostly up to 28.7 µM. The procedure, abridged: as §1
In experiment [11] the test system is CP335. The experiment is described as above. The following applies: P. falciparum in erythrocytes, SYBR Green DNA, 72 h; series mostly up to 28.7 µM. The procedure, abridged: as §1
For experiment [12], the system named is Dd2. The description is as above. The following applies: P. falciparum in erythrocytes, SYBR Green DNA, 72 h; series mostly up to 28.7 µM. Put shortly:
as §1

The test system of experiment [13] is ECU. The experiment is described as above. The following applies: P. falciparum in erythrocytes, SYBR Green DNA, 72 h; series mostly up to 28.7 µM. Put shortly: as §1
The test system of experiment [14] is N140. The description is as above. The following applies: P. falciparum in erythrocytes, SYBR Green DNA, 72 h; series mostly up to 28.7 µM. The procedure, abridged:
as §1

In experiment [15] the test system is P93_24. The experiment is described as above. The following applies: P. falciparum in erythrocytes, SYBR Green DNA, 72 h; series mostly up to 28.7 µM. Put shortly:
as §1

For experiment [16], the system named is PAD. The experiment is described as above. The following applies: P. falciparum in erythrocytes, SYBR Green DNA, 72 h; series mostly up to 28.7 µM. The procedure, abridged: as §1
Experiment [17] relates to TAB109. The description is as above. The following applies: P. falciparum in erythrocytes, SYBR Green DNA, 72 h; series mostly up to 28.7 µM. Put shortly:
as §1

Experiment [18] concerns TAB113. The experiment is described as above. The following applies: P. falciparum in erythrocytes, SYBR Green DNA, 72 h; series mostly up to 28.7 µM. The procedure, abridged:
as §1

The test system of experiment [19] is TAB165. The experiment is described as above. The following applies: P. falciparum in erythrocytes, SYBR Green DNA, 72 h; series mostly up to 28.7 µM. Put shortly: as §1
The target of experiment [20] is Mitogen-activated protein kinase 10 (Mus musculus) (UniProt Q61831). Put plainly: JNK3 AlphaScreen Assay (AID 530; active = well fitted curve in either direction with a large enough effect, not every such curve was filed as active;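 also: kinase came from lysate of stimulated human HepG2 cells; signal reports phosphorylation of biotinylated GST-cJun 1-79 at Ser73 with 10 µM ATP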). The following applies: JNK3 lysate, c-Jun phosphorylation; series mostly up to 57.1 µM. The procedure, abridged: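 Activity was read by AlphaScreen after JNK3-containing HepG2 lysate (cytokine pre-activated) phosphorylated biotinylated GST-cJun with 10 uM ATP at room temperature. Phospho-Ser73 cJun antibody with Protein-A acceptor beads provided detection.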

The structures appear in SMILES notation. Records with an inconclusive call do not appear. Where a call stands in place of a potency, no number is given. Activity calls are given as the source filed them. Unless noted, calls follow the shape of the dose curve; as a rule, active = well fitted curve in the direction sought with a large enough effect; inconclusive = small, poorly fitted or top-dose-only effect, or another doubt; inactive = no such curve, though single readings can be large; an effect the other way counts as inactive or inconclusive.

Chain of Luciferin 4-monooxygenase (Photinus pyralis) (P08659 whole entry, looked up): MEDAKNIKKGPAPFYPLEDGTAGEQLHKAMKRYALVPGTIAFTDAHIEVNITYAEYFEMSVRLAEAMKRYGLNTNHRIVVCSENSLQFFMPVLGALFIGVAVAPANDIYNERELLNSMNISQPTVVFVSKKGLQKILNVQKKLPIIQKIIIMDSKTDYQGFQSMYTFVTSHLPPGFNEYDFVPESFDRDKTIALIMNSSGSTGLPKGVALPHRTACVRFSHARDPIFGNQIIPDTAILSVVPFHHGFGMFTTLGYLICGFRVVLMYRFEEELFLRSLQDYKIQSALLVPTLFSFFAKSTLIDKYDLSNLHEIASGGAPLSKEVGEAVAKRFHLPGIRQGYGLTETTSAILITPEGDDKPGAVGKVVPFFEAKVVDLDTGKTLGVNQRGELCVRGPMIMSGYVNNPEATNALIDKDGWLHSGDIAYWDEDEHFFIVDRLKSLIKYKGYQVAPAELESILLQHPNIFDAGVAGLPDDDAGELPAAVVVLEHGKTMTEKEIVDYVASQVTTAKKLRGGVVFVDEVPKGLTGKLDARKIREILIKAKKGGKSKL

For `CC(=O)OCC1=C(C(=O)O)N2C(=O)C(NC(=O)Cc3ccccc3)C2SC1` (configuration not stated), the Potency entry in experiment [1], in experiment [2], in experiment [3], in experiment [4], in [5] and in experiment [6] was “inactive” throughout. Also, the Potency result in [7], in experiment [8], in [9], in experiment [10], in experiment [11] and in experiment [12] was “inactive” throughout. Further, the Potency entry in experiment [13], in experiment [14], in experiment [15], in [16], in experiment [17] and in experiment [18] was “inactive” each time. For the same compound, the Potency entry in [19] was “inactive”.

As for `Cn1cc(O)nc1NC(=O)Nc1cccc(Cl)c1`, the Potency result in experiment [1], in experiment [2], in experiment [3], in experiment [4], in experiment [5] and in experiment [7] was “inactive” each time. Further, the Potency result in [10], in experiment [11], in experiment [12], in experiment [13], in experiment [14] and in experiment [15] was “inactive” each time. Moreover, the Potency entry in [16], in experiment [17], in experiment [18] and in experiment [19] was “inactive” throughout.

Turning to `CN(C)c1ccc(O)c2c1C[C@@H]1C[C@H]3C(N(C)C)C(=O)C(C(N)=O)=C(O)[C@@]3(O)C(=O)C1=C2O` (some centres not stated), the Potency entry in experiment [1] was “inactive”.

Consider `C[N+]1(C)C2CCC1CC(OC(=O)C(O)c1ccccc1)C2` (configuration not stated), for which the Potency entry in [1] is “inactive”.

As for `COC(=O)C1(Cc2ccccc2)C=C2C(=C(c3ccccc3)C(=O)C2C)CN1` (configuration not stated), in [20], the compound was classed as inactive.

Take `COC(=O)Cn1c(C(=O)N2CCCC2)cc2c1C[C@H]1CN(C(=O)c3ccccc3)[C@@](Cc3ccccc3)(C(=O)OC)[C@@H]21`: in [20], the compound was called inactive.

As to `COc1ccc(CNC(=O)[C@H](C)[C@@H]2C[C@@]2(C)[C@@H](NC(=O)OCc2ccccc2)c2ccccc2)cc1OC`, the compound was called inactive in [20].

On to `CCCC/C=C/C(NC(=O)c1ccc(C(=O)OC)cc1)c1ccccc1` (configuration not stated), for which, in experiment [20], the result was inactive.

Regarding `COC(=O)[C@@]1(Cc2ccc(F)cc2)[C@H]2c3cc(C(=O)N(C)C)n(Cc4ccc(OC)c(OC)c4)c3C[C@H]2CN1C(=O)c1ccccc1`, the result in [20] was inactive.

For `CCCC[C@@H]1C[C@H]1C(NS(=O)(=O)c1cccc2cccnc12)c1ccc(-c2ccccc2)cc1` (some centres not stated), in experiment [20], the compound was called inactive.

With `COCCn1c(C(=O)N2CCCC2)cc2c1C[C@H]1CN(C(=O)c3ccccc3)[C@@](Cc3ccc(OC)cc3)(C(=O)OC)[C@@H]21`, in experiment [20], the compound was classed as inactive.

As to `COC(=O)[C@@H]1C[C@H]1[C@@H](NS(=O)(=O)c1ccc2ccccc2c1)c1ccccc1`, the compound was called inactive in [20].

Regarding `CCCC[C@@H]1C[C@H]1C(NC(=O)c1ccccc1)c1ccc(C(=O)OC)cc1` (some centres not stated), the outcome in experiment [20] was inactive.

On to `C[Si](C)(C)C#Cc1ccccc1NC(=S)Nc1ccccc1`, for which, in experiment [20], the compound was classed as inactive.

For `CC(C)=C1C(=O)C(c2ccccc2)=C2CN3C(=O)N(CCc4ccccc4)C(=O)[C@]3(C)[C@H]21`, the compound was called inactive in experiment [20].

`CCC/C=C(\CCC)C(NC(=O)c1ccco1)c1ccc(C(=O)OC)cc1` (configuration not stated): the compound was classed as inactive in experiment [20].

On to `CCCC[C@@H]1C[C@H]1C(NC(=O)c1ccccc1)c1ccc(C(F)(F)F)cc1` (some centres not stated), for which the call in experiment [20] was inactive.

Take `CCCC[C@@H]1C[C@H]1C(NC(=O)c1ccco1)c1ccccc1C(F)(F)F` (some centres not stated): the outcome in experiment [20] was inactive.

With `COc1ccc2nc3c(c(-c4ccccc4)c2c1)CCC3`, the call in [20] was inactive.

Take `CCc1c2c(nc3ccc(OC)cc13)OC(CC)C2` (configuration not stated): the outcome in experiment [20] was inactive.

Regarding `COCCn1c(C(=O)N(C)C)cc2c1C[C@H]1CN(C(=O)c3ccccc3)[C@@](Cc3ccc(F)cc3)(C(=O)OC)[C@@H]21`, the result in [20] was inactive.

With `CCC[C@@H]1C[C@@]1(CCC)C(NP(=O)(c1ccccc1)c1ccccc1)c1ccc(Cl)cc1` (some centres not stated), the compound was classed as inactive in experiment [20].

For the compound `CCCC[C@H]1C[C@@H]1[C@@H]1N(C(C)=O)[C@H](c2cccc(OC)c2)CC12CC2`, the compound was classed as inactive in experiment [20].

Consider `COC(=O)[C@@]1(Cc2ccc(OC)cc2)[C@H]2c3cc(C(=O)N4CCCC4)n(Cc4ccc(OC)c(OC)c4)c3C[C@H]2CN1C(=O)c1ccccc1`, for which the compound was called inactive in experiment [20].
